High-throughput results: PubChem, National Center for Advancing Translational Sciences (NCATS)
PLK1 PBD block: qHTS for Inhibitors of PLK1-PDB (polo-like kinase 1 - polo-box domain): Primary Screen. Serine/threonine-protein kinase PLK1 (Homo sapiens), P53350. Plk1 PBD binding of FITC phosphopeptide, fluorescence polarization. Potency, µM, actives largely listed as inhibitors. 360,000 tested, 2.8% active. AID 720504, 2013; further: series mostly up to about 57 µM; nearly all actives have a fitted effect of over 65% in size
Target sequence (P53350 whole entry, looked up, the tested form may be a part): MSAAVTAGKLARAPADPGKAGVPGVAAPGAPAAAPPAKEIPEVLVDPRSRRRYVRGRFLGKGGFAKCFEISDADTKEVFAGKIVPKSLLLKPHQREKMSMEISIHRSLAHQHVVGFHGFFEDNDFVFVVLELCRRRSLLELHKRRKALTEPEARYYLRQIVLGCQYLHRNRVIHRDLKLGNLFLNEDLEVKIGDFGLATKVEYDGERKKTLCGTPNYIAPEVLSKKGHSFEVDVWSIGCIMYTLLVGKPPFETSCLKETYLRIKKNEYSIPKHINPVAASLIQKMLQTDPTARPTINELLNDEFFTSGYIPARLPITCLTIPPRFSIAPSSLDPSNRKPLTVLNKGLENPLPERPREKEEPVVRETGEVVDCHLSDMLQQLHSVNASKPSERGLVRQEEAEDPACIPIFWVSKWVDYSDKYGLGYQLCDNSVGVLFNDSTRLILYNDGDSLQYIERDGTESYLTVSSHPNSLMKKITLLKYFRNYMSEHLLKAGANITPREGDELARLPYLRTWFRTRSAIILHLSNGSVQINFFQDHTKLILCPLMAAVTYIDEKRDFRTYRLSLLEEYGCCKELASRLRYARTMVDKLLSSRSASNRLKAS
RORg inh: qHTS for inhibitors of ROR gamma transcriptional activity | 310,000 tested, 5.4% active | Nuclear receptor ROR-gamma (Mus musculus), P51450 | Potency, µM (series often up to 53.6 µM), usual class: inhibitors | Drosophila S2 Gal4-RORgamma UAS-luciferase reporter, 20 h; further: nearly all actives have a fitted effect of over 60% in size
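ROR gamma transcriptional activity was tracked as Gal4-UAS luciferase output in stably transfected Drosophila Schneider cells, with compound added 1 hr before 700 uM copper sulfate induction and a 20 hr ambient-temperature incubation.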
ALDH1A1 inh: qHTS Assay for Inhibitors of Aldehyde Dehydrogenase 1 (ALDH1A1); Purified ALDH1A1, NADH fluorescence, propionaldehyde substrate; AID 1030, 2008; Potency, µM (series often up to 75.3 µM), most hits filed as inhibitors; 220,000 tested, 7.3% active; active means well fitted inhibition curve with a large enough effect, not every such curve was filed as active; inconclusive means small, poorly fitted or top-dose-only effect, or another doubt; inactive means no such curve, though single readings can be large or run the other way
Gal4-VP16 FLuc: VP16 counterscreen qHTS for inhibitors of ROR gamma transcriptional activity; Drosophila S2 Gal4-VP16 UAS-luciferase, luminescence, 20 h; Potency, µM (titrated, usually from 53.6 µM), hits mostly inhibitors; 310,000 tested, 3.5% active;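 further: Gal4-VP16 expression switched on by copper sulfate through the metallothionein promoter; nearly all actives have a fitted effect of over 50% in size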
Sfp inh: qHTS Assay for Inhibitors of Bacillus subtilis Sfp phosphopantetheinyl transferase (PPTase); 4'-phosphopantetheinyl transferase ffp (Bacillus subtilis), Q9F4F7; Biochemical Sfp PPTase activity, qHTS; Potency, µM, hits mostly inhibitors; 310,000 tested, 3.5% active; AID 1490, 2009;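 further: the enzyme is Sfp with the accession as filed and its product quenches rhodamine fluorescence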
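Sfp 15 nM + cpd, 15 min RT; start w/ rhodamine-CoA 5 uM, BHQ-2-YbbR 12.5 uM (final); 50 mM Hepes pH 7.6, 10 mM MgCl2, 0.01% NP-40, 0.01% BSA; read 525/598 nm at 0 and 30 min.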
Of the large screens only hits and unclear results are named; the others gave an inactive call; ! = not active in a repeat. Rows were chosen to be rich in hits. Some 12% of all compounds tested hit in one or more screens of this group. Unless noted, the call rests on the fitted dose curve; in most records, active means well fitted curve in the direction sought with a large enough effect; inconclusive means small, poorly fitted or top-dose-only effect, or another doubt; inactive means no such curve, though single readings can be large; an effect the other way counts as inactive or inconclusive.

COc1cc([N+](=O)[O-])ccc1-c1ccc(/C=N/NC(=O)c2ccccc2O)o1	RORg inh 1µM, Gal4-VP16 FLuc 4µM (no result: PLK1 PBD block, ALDH1A1 inh)
Cc1cc(C)c2c(N)c(C(=O)N3CCc4ccccc4C3)sc2n1	ALDH1A1 inh inconclusive, Sfp inh 56.2µM
COc1cc2c(cc1OC)CN(c1ccc3ccccc3n1)CC2	RORg inh inconclusive, Gal4-VP16 FLuc inconclusive, Sfp inh 56µM (no result: ALDH1A1 inh)
Nc1cc([N+](=O)[O-])ccc1Nc1ccc(O)cc1	Sfp inh 56µM (no result: ALDH1A1 inh)
Cn1c(=O)c2c(nc(CN3CCc4ccccc4C3)n2Cc2ccc(F)cc2)n(C)c1=O	none (no result: RORg inh, ALDH1A1 inh, Gal4-VP16 FLuc, Sfp inh)
Cc1ccc(/C=C/C(=O)NCCc2c[nH]c3ccccc23)o1	ALDH1A1 inh 14µM, Sfp inh 28µM
O=C(NNc1nc(-c2ccc(Cl)cc2)cs1)c1ccco1	RORg inh 4µM, Gal4-VP16 FLuc 5µM
COc1ccc(NC(=O)NC(C)(C(F)(F)F)C(F)(F)F)cc1	PLK1 PBD block 3.4µM
COc1ccc(Cl)cc1C=CC=Nc1ccccc1O	none (no result: RORg inh, ALDH1A1 inh, Gal4-VP16 FLuc, Sfp inh)
CCCOc1ccc(N2C(=O)CC(N(CCC)C(=O)CCC(=O)O)C2=O)cc1 (centres undefined)	none
CCCCCCCC/C=C\CCCCCCCC(=O)O	PLK1 PBD block 11µM
CCCOC(=S)NC(=O)c1sc2ccccc2c1Cl	PLK1 PBD block inconclusive, ALDH1A1 inh 5.6µM, Sfp inh 28µM
CCn1cc(C(=O)O)c(=O)c2cnc(N3CCN(C(=S)NC(=O)c4ccc(F)c(F)c4)CC3)nc21	RORg inh 2.5µM, Gal4-VP16 FLuc inconclusive (no result: ALDH1A1 inh)
CC(C)(C)c1nc2ccccc2c2nnc(SCC(=O)NCc3ccco3)n12	ALDH1A1 inh 25µM
Cc1c(NC(=O)CSC(=S)N2CCCC2)c(=O)n(-c2ccccc2)n1C	none (no result: RORg inh, ALDH1A1 inh, Gal4-VP16 FLuc, Sfp inh)
COc1ccccc1N1CCN(Cc2ccco2)CC1	none
Cc1ccc(S(=O)(=O)N2CCCCC2)cc1C(=O)OC(C)C(=O)NCC1CCCCC1 (centres undefined)	none (no result: RORg inh, ALDH1A1 inh, Gal4-VP16 FLuc, Sfp inh)
CCn1cc(C(=O)O)c(=O)c2cc(F)c(N3CCN(C(=S)NC(=O)c4cccc(F)c4)CC3)cc21	RORg inh 2.8µM (no result: ALDH1A1 inh)
Cc1ccc2nc(CCCc3nc4ccc(C)cc4[nH]3)[nH]c2c1	none (no result: ALDH1A1 inh)
CCOc1ccc(-c2c(C(=O)N/N=C/c3c[nH]c4ccccc34)nnn2-c2nonc2N)cc1	RORg inh inconclusive, Gal4-VP16 FLuc 3.16µM (no result: ALDH1A1 inh)
CN(C)S(=O)(=O)c1ccc(Cl)c(NC(=O)COc2ccccc2[N+](=O)[O-])c1	Gal4-VP16 FLuc inconclusive
CN(C)CCCn1c(SCC(=O)Nc2nc(-c3cccc(Br)c3)cs2)nc2ccccc2c1=O	Sfp inh 45µM (no result: ALDH1A1 inh)
Cc1cc(C)nc(CCNC(=O)c2cc(COc3ccccc3)on2)n1	Gal4-VP16 FLuc inconclusive (no result: ALDH1A1 inh)
Cc1ccc(-c2csc(=S)n2CC(=O)OCC(=O)NC(C)C(C)C)cc1 (centres undefined)	ALDH1A1 inh 1.6µM
Nc1ccc(O)cc1C(=O)OCC(=O)c1ccc(C2CCCCC2)cc1	RORg inh 7.1µM, ALDH1A1 inh inconclusive, Gal4-VP16 FLuc inconclusive
CCNc1nnc(CSc2nc3ccccc3s2)s1	ALDH1A1 inh inconclusive, Gal4-VP16 FLuc inconclusive
Cc1ccc(C(=O)N2CCCC(Nc3ccc(F)cc3)C2)cc1C (centres undefined)	none (no result: ALDH1A1 inh)
Cc1ccc(Cn2c(C3CCCN3c3nc(C)cs3)nc3cc(C(F)(F)F)ccc32)cc1 (centres undefined)	RORg inh 3.5µM, Gal4-VP16 FLuc inconclusive (no result: ALDH1A1 inh)
COc1ccc(Cl)cc1N(CC(=O)N1CCCCCC1)S(C)(=O)=O	none (no result: ALDH1A1 inh)
O=C(Nc1nnc(SCC(=O)N2CCOCC2)s1)c1ccccc1Cl	RORg inh 10µM, ALDH1A1 inh 22µM, Gal4-VP16 FLuc 6.3µM
Oc1ccc2ccccc2c1C=Nc1ccc(Cl)cn1	PLK1 PBD block 17µM, RORg inh inconclusive, ALDH1A1 inh inconclusive
COC(=O)c1ccc(C(NC(=O)OCc2ccccc2)/C(=C/[C@@H](C)C(=O)NCC2CC2)c2cccnc2)cc1 (some centres undefined)	none (no result: PLK1 PBD block)
Cc1ccc([C@@H]2C[C@H]3[C@@H](CN2S(=O)(=O)c2ccc(Cl)cc2)C(=O)C[C@@H](c2ccc(C)cc2)N3S(=O)(=O)c2ccc(Cl)cc2)cc1	none (no result: RORg inh, ALDH1A1 inh, Gal4-VP16 FLuc, Sfp inh)
Cc1cccc(OCc2n(CC(=O)OC3CC(C)CCC3C(C)C)c3ccccc3[n+]2C)c1 (centres undefined)	RORg inh inconclusive, Gal4-VP16 FLuc inconclusive, Sfp inh 25µM
O=C(CCSc1nnc2ccc3ccccc3n12)Nc1ccc(F)cc1	PLK1 PBD block 30µM, ALDH1A1 inh inconclusive
CN(C)c1ccc(N=Cc2nc(-c3ccccc3)oc2OC(=O)c2ccccc2)cc1	none
CC1C(=O)N(Cc2cn(Cc3ccco3)nn2)CCS(=O)(=O)N1Cc1ccc(-c2ccc(Cl)cc2)cc1 (centres undefined)	none (no result: RORg inh, ALDH1A1 inh, Gal4-VP16 FLuc, Sfp inh)
N#Cc1sc(C(N)=O)c(-c2ccccc2)c1-c1ccccc1	ALDH1A1 inh inconclusive
C=C(C)CNC(=S)NNC(=O)c1ccco1	RORg inh 3.5µM, Gal4-VP16 FLuc 5µM
CSc1nc(-c2ccc(C)cc2)nc(C(Cl)Cl)n1	RORg inh inconclusive
CCC/C=C/C(C)O (centres undefined)	none (no result: PLK1 PBD block)
COc1ccccc1NC(=S)NC(=O)Cc1ccc(Cl)cc1	RORg inh 7.1µM, Gal4-VP16 FLuc 4.5µM (no result: ALDH1A1 inh)
C=CCOc1c(CNc2ccc(S(N)(=O)=O)cc2)cccc1OC	none
NCCNC(=S)S	ALDH1A1 inh 3.2µM (no result: PLK1 PBD block, RORg inh, Gal4-VP16 FLuc, Sfp inh)
COc1cccc(CNC(=O)CCS(=O)(=O)c2cccc3nonc23)c1	ALDH1A1 inh inconclusive
N#CC(OC(=O)c1ccccc1)c1cccc([N+](=O)[O-])c1 (centres undefined)	none (no result: RORg inh, ALDH1A1 inh, Gal4-VP16 FLuc, Sfp inh)
C[C@H]1CN([C@@H](C)CO)C(=O)c2cc(Br)cnc2O[C@H]1CN(C)Cc1ccc(Oc2ccccc2)cc1	none (no result: RORg inh, ALDH1A1 inh, Gal4-VP16 FLuc, Sfp inh)
CN(C)CCN(Cc1ccccc1)C(=O)c1[nH]c(C(F)(F)F)nc1-c1ccccc1	none (no result: RORg inh, ALDH1A1 inh, Gal4-VP16 FLuc, Sfp inh)
O=C(c1cc(C2CC2)on1)N1CCN(c2ccccc2)CC1	ALDH1A1 inh 28µM, Sfp inh inconclusive
Cc1cc(/C=N/n2c(COc3ccccc3C)nc3ccccc3c2=O)c(O)c([N+](=O)[O-])c1	PLK1 PBD block inconclusive, RORg inh 14.1µM, Gal4-VP16 FLuc 35.5µM
Cc1cc(Sc2ncnc(N)c2[N+](=O)[O-])ncn1	PLK1 PBD block inconclusive, RORg inh 3.5µM, Gal4-VP16 FLuc 4.5µM, Sfp inh 50µM
CC(CC(=O)Nc1ccc2c(c1)c(=O)n(C)n2-c1cccs1)c1ccccc1 (centres undefined)	none (no result: RORg inh, ALDH1A1 inh, Gal4-VP16 FLuc, Sfp inh)
S=C(Nc1ccccc1Cl)NC1CC2CCCC(C1)N2C1CC1 (centres undefined)	RORg inh 11.2µM
CCOC(=O)CNC(=O)Nc1nnc(-c2ccc(OCC)cc2)o1	RORg inh 3.2µM, ALDH1A1 inh inconclusive, Gal4-VP16 FLuc 5.6µM
COc1cccc(C(NC(C)=O)c2nc(-c3csc4ccccc34)cs2)c1 (centres undefined)	none (no result: RORg inh, ALDH1A1 inh, Gal4-VP16 FLuc, Sfp inh)
